This excerpt belongs to a sample that is enriched for the strongest signals.
test system: Gal(a1-2)Gal; experiment: glycan array binding signal (z-score within array); higher = stronger binding; conditions: glycan notation: IUPAC condensed, linker removed
Method in brief: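 Glycan array binding is given as a within-array Z-score, which can be read as non-binding when negative. The arrays, 3228 of them, came from the Consortium for Functional Glycomics database and were retained only where the protein sequence was available. Z-scores were averaged across arrays of the same protein sequence at different concentrations or buffers and across linkers.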

Chain of CHI3L1 (Homo sapiens), P36222 (P36222 whole entry): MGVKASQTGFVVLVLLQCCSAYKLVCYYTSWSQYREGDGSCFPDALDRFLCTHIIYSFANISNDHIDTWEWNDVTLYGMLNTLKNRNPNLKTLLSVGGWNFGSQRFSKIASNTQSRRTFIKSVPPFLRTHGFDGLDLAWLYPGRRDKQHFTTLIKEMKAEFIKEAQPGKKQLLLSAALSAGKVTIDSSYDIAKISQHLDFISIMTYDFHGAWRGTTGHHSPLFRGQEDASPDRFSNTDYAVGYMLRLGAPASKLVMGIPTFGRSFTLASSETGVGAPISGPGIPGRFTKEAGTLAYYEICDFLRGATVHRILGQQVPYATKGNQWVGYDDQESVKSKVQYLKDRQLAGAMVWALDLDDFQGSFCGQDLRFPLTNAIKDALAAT
Chain of Aggrecan (Rattus norvegicus), NP_071526 (chain, as listed by the source): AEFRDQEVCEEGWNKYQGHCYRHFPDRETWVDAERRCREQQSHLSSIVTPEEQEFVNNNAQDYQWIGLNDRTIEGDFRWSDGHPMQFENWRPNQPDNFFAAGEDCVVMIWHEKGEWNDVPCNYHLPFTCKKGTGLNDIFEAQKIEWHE
Chain of Regenerating Gene IV (Homo sapiens), Q9BYZ8 (Q9BYZ8 whole entry, looked up): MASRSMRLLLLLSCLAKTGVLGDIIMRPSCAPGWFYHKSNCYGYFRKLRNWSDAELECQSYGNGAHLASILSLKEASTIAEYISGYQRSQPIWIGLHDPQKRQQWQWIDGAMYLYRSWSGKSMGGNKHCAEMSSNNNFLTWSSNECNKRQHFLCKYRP

Row | Substance | glycan array binding signal (z-score)
1 | Aggrecan (Rattus norvegicus), NP_071526 | -0.066
2 | CHI3L1 (Homo sapiens), P36222 | -0.025
3 | Regenerating Gene IV (Homo sapiens), Q9BYZ8 | 6.89

Source: the supplement of paper PMC8728848
